Here are results for 40 molecules from PubChem BioAssay (Tox21).

Structures are written as SMILES. Records with an inconclusive call do not appear. Entries that show only a call come without a potency. Activity calls are given as the source filed them. The call rests on the fitted dose curve; in most records, active means well fitted cell-killing curve with a large enough effect in the repeat runs; inconclusive means weak or mixed curves, or effect the other way; inactive means no such curve, though single readings can be large or run the other way.
Potency means the concentration at half of the fitted maximal effect.

The nature of the test: qHTS assay to identify small molecule antagonists of the progesterone receptor (PR) signaling pathway - cell viability counter screen (AID 1346798). Further: nearly all actives have a fitted effect of over 50% in size. The following applies: PR-UAS-bla HEK293T viability, CellTiter-Glo luminescence, 16 h; series mostly up to 92.4 µM. The text has this: National Center for Advancing Translational Sciences [NCATS]
NIH Chemical Genomics Center [NCGC]
U.S. Environmental Protection Agency [EPA]
National Institutes of Environmental Health Sciences [NIEHS]
National Toxicology Program [NTP]
U.S. Food and Drug Administration [FDA]
Progesterone receptor (PR), a nuclear hormone receptor, plays an important role in development, metabolic homeostasis and reproduction. It is activated by the steroid hormone progesterone. Endocrine disrupting chemicals (EDCs) and their interactions with steroid hormone receptors like PR causes disruption of normal endocrine function. To identify the compounds that inhibit PR signaling, a PR-UAS-bla GripTite cell line i.e. PR-UAS-bla HEK293T (Invitrogen, Carlsbad, CA, USA) containing a beta-lactamase reporter gene under the control of an UAS response element was used to screen Tox21 10K compound library. The cytotoxicity of the Tox21 compound library against the PR-bla cell line was tested in parallel by measuring the cell viability using CellTiter-Glo assay in the same wells.
Tox21 Assay Protocol Summary:
PR-UAS-bla HEK293T cells were dispensed at 3,000 cells/4 uL of assay medium containing 2% charcoal stripped FBS per well into black wall/clear-bottom 1536-well plates using a Multidrop Combi (ThermoFisher Scientific, Waltham, MA) dispenser. After the assay plates were incubated at a 37C and 5% CO2 for 4 hr, 23 nL of compounds dissolved in DMSO, positive controls or DMSO only was transferred to the assay plate by a Pintool station (Kalypsys, San Diego, CA), followed by addition of 1 uL of R5020 in assay medium using a Flying Reagent Dispenser (FRD, Aurora Discovery, San Diego, CA). The plates were incubated at 37C and 5% CO2 for 16 hr. Then 1 uL of LiveBLAzer B/G FRET substrate was added using a Flying Reagent Dispenser, the plates were incubated at room temperature for 2 hours, and fluorescence intensity was measured by an Envision plate reader (PerkinElmer, Shelton, CT). For cell viability readout that measures cytotoxicity, 4 uL/well of CellTiter-Glo reagent was added into the assay plates using a FRD. After 30 min incubation at room temperature, the luminescence intensity in the plates was measured using a ViewLux (PerkinElmer) plate reader.
With `COc1cc(C(C)C)ccc1C`, the activity change, negative = cytotoxicity was -15.7% [at 18.9 µM] (inactive).

As to `CC/C=C\C/C=C\C/C=C\CCCCCCCC(=O)OC`, the Potency result was “inactive”.

Take `CCOC(=O)C1=NN(c2ccc(Cl)cc2Cl)C(C)(C(=O)OCC)C1` (stereo not given): the Potency entry is “inactive”.

`Cc1ccc2nc(-c3ccc(N)cc3)sc2c1S(=O)(=O)O`: the Potency result is “inactive”.

As for `CN1CCN(C)CC1`, the Potency result is “inactive”.

In the case of `Cc1ccc2n[nH]nc2c1`, the Potency entry was “inactive”.

Turning to `Cc1ccc(C=O)cc1`, the Potency result was “inactive”.

Consider `COc1cccc(-c2ccc(/C=C\CN3CCCCCC3)cc2Cl)c1`, for which the Potency entry was “inactive”.

For `CCCCCCCCc1ccc(Nc2ccc(CCCCCCCC)cc2)cc1`, the Potency entry is “inactive”.

Consider `CC(CC(C)(C)C)CC(C)(C)CC(C)(C)C` (stereo not given), for which the Potency result is “inactive”.

With `c1ccc2c(c1)-c1ccc3ccc4cccc5cc-2c1c3c45`, the Potency result was “inactive”.

Turning to `CCCCNc1ccc(NCCCC)c2c1C(=O)c1ccccc1C2=O`, the activity change, negative = cytotoxicity is -7.34% [at 18.9 µM] (inactive).

On to `CN(C/C=C/c1ccccc1)Cc1cccc2ccccc12`, for which the Potency entry is “inactive”.

For the molecule `c1ccc(-c2nc3ccccc3[nH]2)cc1`, the Potency result was “inactive”.

With `NC(=O)C1CO1` (stereo not given), the Potency entry is “inactive”.

For the molecule `O=C1Cc2ccccc2C1`, the Potency result is “inactive”.

Take `CC(C=O)c1ccccc1` (stereo not given): the Potency entry is “inactive”.

`CCOc1nc(F)cc2nc(S(=O)(=O)Nc3c(Cl)cccc3C(=O)OC)nn12`: the Potency entry was “inactive”.

Consider `CCc1cccc(CC)c1`, for which the Potency entry was “inactive”.

On to `C/C(=N\[Si](C)(C)C)O[Si](C)(C)C`, for which the Potency result is “inactive”.

`Cc1c(Cl)c(=O)oc2cc(O)ccc12`: the Potency result was “inactive”.

Take `NCc1ccco1`: the Potency result is “inactive”.

For `Oc1ccc(C2(c3ccc(O)c(C4CCCCC4)c3)CCCCC2)cc1C1CCCCC1`, the Potency was 43.3 µM (active).

In the case of `C=C(C)CCO`, the Potency result was “inactive”.

For `CC(C)(C)c1ccc(OC2CCCCC2O)cc1` (stereo not given), the Potency entry is “inactive”.

Turning to `N#CCCOCCC#N`, the Potency entry is “inactive”.

With `Nc1cc([N+](=O)[O-])cc(Cl)c1O`, the Potency entry was “inactive”.

Turning to `O=C(c1ccccc1)c1ccc(Cl)cc1`, the Potency result was “inactive”.

In the case of `Brc1cc(Br)cc(Br)c1`, the Potency result is “inactive”.

On to `C=Cc1ccncc1`, for which the Potency result is “inactive”.

`CCCCCCCC1CCC(=O)O1` (stereo not given): the Potency result was “inactive”.

As to `CCc1c(C)cc(N)c(CC)c1N`, the Potency result is “inactive”.

For `O=c1cc[nH]cc1`, the Potency entry is “inactive”.

Consider `C=C[Si](C)(C)Cl`, for which the activity change, negative = cytotoxicity is -4.28% [at 8.39 µM] (inactive).

Consider `CCOC(=O)[C@H](O)[C@@H](O)C(=O)OCC`, for which the Potency result is “inactive”.

Regarding `Cc1cccc2c1ccc1ccccc12`, the Potency result is “inactive”.

Consider `CCC(=O)OC/C=C(\C)CCC=C(C)C`, for which the Potency entry was “inactive”.

In the case of `CC(C)=NNC(N)=S`, the Potency is 21.7 µM (active).

On to `CC1(C)[C@H]2CC[C@]1(C)C(=O)C2`, for which the Potency result was “inactive”.

As to `CCCCCCCCCCCCS(=O)(=O)Cl`, the activity change, negative = cytotoxicity was -16% [at 18.9 µM] (inactive).
